Data reported in PubChem BioAssay (EPA / NIEHS).
Results filed as inconclusive are left out. The source made the active and inactive calls. The calls were made as follows, unless noted: active = hit-call score of the fitted dose curve at least 0.9, where 1 is the maximum; inactive = score below 0.9.

How the values were obtained:
[1] = target: Glucocorticoid receptor (Homo sapiens) (UniProt P04150); experiment: ATG_GR_TRANS: Attagene TRANS-FACTORIAL HepG2 Assay for human Glucocorticoid Receptor (GR) (AID 2282978; active = hit-call score of the fitted dose curve at least 0.9, where 1 is the maximum;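 also: activators score as hits since higher reporter transcript over DMSO is fitted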); details: HepG2 Attagene TRANS GR reporter, mRNA transcription
Summary of the method: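 Readout is reporter transcript from a chimeric GR-Gal4 acting on GAL4-UAS in transfected human HepG2 liver cells after 24 h exposure, quantified by RT-PCR and capillary electrophoresis. Activation fitted upward against DMSO.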

[2] = target: Bile acid receptor (Homo sapiens) (UniProt Q96RI1); experiment: ATG_FXR_TRANS: Attagene TRANS-FACTORIAL HepG2 Assay for Farnesoid X Receptor (FXR) (AID 2282979; active = hit-call score of the fitted dose curve at least 0.9, where 1 is the maximum;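 also: hits raise reporter mRNA above DMSO so AC50 marks FXR activation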); details: HepG2 Attagene TRANS FXR-GAL4 reporter transcription
Summary of the method: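 After 24 h chemical treatment of transfected HepG2 cells, GAL4-UAS reporter transcripts driven by an exogenous FXR-GAL4 fusion were measured by RT-PCR and capillary electrophoresis. Increases over DMSO were fitted.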

[3] = target: Oxysterols receptor LXR-alpha (Homo sapiens) (UniProt Q13133); experiment: ATG_LXRa_TRANS: Attagene TRANS-FACTORIAL HepG2 Assay for human Liver X Receptor alpha (LXRa) (AID 2282980; active = hit-call score of the fitted dose curve at least 0.9, where 1 is the maximum); details: HepG2 Attagene TRANS reporter, LXRa transactivation
Summary of the method: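 In this multiplexed TRANS system, compounds act on HepG2 cells carrying GAL4-UAS reporter units and a receptor-GAL4 fusion for 24 h. Induced reporter RNA is amplified, fluorescently labelled and sized by capillary electrophoresis, with DMSO as baseline.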

[4] = target: Oxysterols receptor LXR-beta (Homo sapiens) (UniProt P55055); experiment: ATG_LXRb_TRANS: Attagene TRANS-FACTORIAL HepG2 Assay for human Liver X Receptor beta (LXRb) (AID 2282981; active = hit-call score of the fitted dose curve at least 0.9, where 1 is the maximum); details: HepG2 Attagene TRANS GAL4-LXRb reporter, mRNA
Summary of the method: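 After 24 h chemical treatment of transfected HepG2 cells carrying exogenous NR-Gal4 chimeras, reporter mRNA was quantified by fluorescent RT-PCR and capillary electrophoresis; activity taken as increase over DMSO controls.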

[5] = ATG_M_06_TRANS: Attagene TRANS-FACTORIAL HepG2 Assay for M06 Transcription Factor (Internal Marker) (AID 2282983; active = hit-call score of the fitted dose curve at least 0.9, where 1 is the maximum); details: HepG2 Attagene TRANS M06 internal marker reporter
Summary of the method: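 Multi-reporter-transfected HepG2, 24 h treatment; reporter transcripts quantified via RT-PCR, primer-extension labelling and CE. DMSO-normalized gain-of-signal fit.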

[6] = ATG_M_32_TRANS: Attagene TRANS-FACTORIAL HepG2 Assay for M32 Transcription Factor (Internal Marker) (AID 2282984; active = hit-call score of the fitted dose curve at least 0.9, where 1 is the maximum;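 also: transcript level of a background control reporter unit measured by RT-PCR and capillary electrophoresis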); details: HepG2 Attagene TRANS M32 internal marker reporter
Summary of the method: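 Internal background reporter in transfected HepG2: after 24 h chemical exposure, RNA reverse-transcribed, reporter cDNA amplified, fluorescently labelled and HpaI-cut, then sized by capillary electrophoresis. Gain of signal fitted against DMSO control.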

[7] = target: Nuclear receptor subfamily 4 group A member 2 (Homo sapiens) (UniProt P43354); experiment: ATG_NURR1_TRANS: Attagene TRANS-FACTORIAL HepG2 Assay for human Nuclear Receptor Related Protein 1 (NURR1) (AID 2282985; active = hit-call score of the fitted dose curve at least 0.9, where 1 is the maximum); details: HepG2 Attagene TRANS reporter, mRNA readout
Summary of the method: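 Reporter transcript induction, measured by RT-PCR with fluorescent labelling, HpaI digestion and capillary electrophoresis, after 24 hr dosing of human HepG2 cells transiently expressing an exogenous NR-Gal4 fusion with GAL4-UAS-driven reporters; DMSO as baseline.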

[8] = target: Transcriptional activator Myb (Homo sapiens) (UniProt P10242); experiment: ATG_Myb_CIS: Attagene CIS-FACTORIAL HepG2 Assay for human Myeloblastosis (Myb) Proto-Oncogene Transcription Factor (AID 2282986); details: HepG2 Attagene CIS-FACTORIAL Myb reporter transcription; actives raise or lower the signal
Summary of the method: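 Reporter mRNA is quantified by RT-PCR and capillary electrophoresis 24 h after dosing HepG2 cells transfected with cis-regulated reporter units, which track endogenous transcription factor activity. Gain and loss of signal are fitted versus DMSO baseline.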

[9] = target: Nuclear respiratory factor 1 (Homo sapiens) (UniProt Q16656); experiment: ATG_NRF1_CIS: Attagene CIS-FACTORIAL HepG2 Assay for human Nuclear Respiratory Factor 1 (NRF1) Orphan Gene (AID 2282987); details: HepG2 NRF1 cis-element reporter, Attagene multiplex; actives raise or lower the signal
Summary of the method: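 Endogenous NRF1-driven reporter transcription in transfected HepG2 cells after 24 h treatment. Readout: RT-PCR products, 6-FAM labelled and resolved by capillary electrophoresis; changes fitted both directions relative to DMSO.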

[10] = ATG_NFI_CIS: Attagene CIS-FACTORIAL HepG2 Assay for human Nuclear Factor I (NFI) (AID 2282989); details: HepG2 cis-regulatory reporter, NFI response element transcription; actives raise or lower the signal
Summary of the method: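 HepG2, transient MRTU, 24 h exposure; RNA→cDNA→PCR→FAM label→HpaI→CE fluorescence. Bidirectional fit, DMSO = baseline.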

[11] = target: Myc proto-oncogene protein (Homo sapiens) (UniProt P01106); experiment: ATG_Myc_CIS: Attagene CIS-FACTORIAL HepG2 Assay for human Myelocytomatosis (Myc) Proto-Oncogene Transcription Factor (AID 2282990); details: HepG2, Attagene cis-reporter transcription factor activity; actives raise or lower the signal
Summary of the method: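 HepG2, transient MRTU transfection (cis promoters, endogenous TFs); 24 h dosing; TriZol RNA → oligo(dT) RT → PCR → 6-FAM primer extension → HpaI cut → CE. Bidirectional fit vs DMSO.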

[12] = ATG_NF_kB_CIS: Attagene CIS-FACTORIAL HepG2 Assay for human Nuclear Factor Kappa B (NF-kB) (AID 2282991); details: HepG2 Attagene cis-factorial NF-kB reporter mRNA; actives raise or lower the signal
Summary of the method: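 Readout is reporter transcript level, gain or loss versus DMSO, measured 24 h post-dose via RT-PCR, fluorescent labelling and capillary electrophoresis. Human HepG2 liver cells carried transiently transfected CIS reporter constructs reflecting endogenous factors.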

[13] = ATG_NRF2_ARE_CIS: Attagene CIS-FACTORIAL HepG2 Assay for human Nuclear Factor Erythroid 2 Related Factor 2 (NFR2) response to Antioxidant Response Elements (ARE) (AID 2282992); details: HepG2 Attagene ARE/NRF2 reporter, transcription factor activity; actives raise or lower the signal;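 as to AC50: reporter mRNA level measured by RT-PCR and capillary electrophoresis fluorescence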
Summary of the method: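 Readout: reporter mRNA quantified by RT-PCR plus FAM-labelled primer extension, HpaI digestion and capillary electrophoresis, 24 h after dosing transfected HepG2 cells. Gain or loss of signal is fitted bidirectionally against DMSO baseline.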

[14] = ATG_Oct_MLP_CIS: Attagene CIS-FACTORIAL HepG2 Assay for human Octamer-Binding Transcription Factor (Oct) (AID 2282993); details: HepG2 Attagene cis-factorial Oct reporter, mRNA; actives raise or lower the signal
Summary of the method: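 Multiplexed cis-reporter assay in human liver HepG2 cells, 24 h incubation. Reporter RNA amplified and labelled, then resolved by capillary electrophoresis; DMSO serves as negative control and baseline.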

[15] = target: Cellular tumor antigen p53 (Homo sapiens) (UniProt P04637); experiment: ATG_p53_CIS: Attagene CIS-FACTORIAL HepG2 Assay for human p53 Transcription Factor (AID 2282994); details: HepG2 p53 cis-element reporter, Attagene mRNA; actives raise or lower the signal
Summary of the method: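 Read-out: reporter mRNA by RT-PCR plus capillary electrophoresis with fluorescence detection. Human HepG2 liver cells carried transfected multi-reporter cis-element constructs, dosed 24 h. Gain or loss of signal fitted bidirectionally against DMSO control.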

[16] = target: Hepatocyte nuclear factor 4-alpha (Homo sapiens) (UniProt P41235); experiment: ATG_HNF4a_TRANS: Attagene TRANS-FACTORIAL HepG2 Assay for human Hepatocyte Nuclear Factor 4 alpha (HNF4a) (AID 2282982; active = hit-call score of the fitted dose curve at least 0.9, where 1 is the maximum); details: HepG2 HNF4a transactivation reporter, mRNA readout
Summary of the method: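 Activity of an exogenous HNF4a–Gal4 fusion scored as induced GAL4-UAS reporter transcripts after 24 h chemical exposure of transfected human HepG2 cells. Read-out via RT-PCR with 6-FAM labelling and capillary electrophoresis; rise over DMSO baseline.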

[17] = BSK_3C_TissueFactor: BioMAP Diversity Plus: 3C Assay for Tissue Factor Biomarker Activity (AID 2282997); details: BioMAP 3C HUVEC, tissue factor biomarker readout; actives raise or lower the signal
Summary of the method: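 In this endothelial system, HUVEC are treated for 24 h and Tissue Factor is assessed by ELISA, normalised to DMSO.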

[18] = BSK_3C_uPAR: BioMAP Diversity Plus: 3C Assay for Urokinase-type plasminogen activator receptor (uPAR) Biomarker Activity (AID 2282998); details: BioMAP 3C HUVEC, uPAR biomarker ELISA; actives raise or lower the signal
Summary of the method: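 Dose primary human umbilical vein endothelial cells, incubate 24 h, measure cell-surface uPAR by ELISA, then fit the signal in both directions against the DMSO negative control.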

[19] = BSK_4H_Eotaxin3: BioMAP Diversity Plus: 4H Assay for Eotaxin 3 Biomarker Activity (AID 2283000); details: primary human endothelial cells (HUVEC); actives raise or lower the signal
Summary of the method: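 ELISA quantitation of CCL26 (Eotaxin-3) protein from chemically dosed human vascular endothelial cells at 24 h; increases and decreases both scored relative to DMSO-treated baseline.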

Measured: AC50

Sequence of Oxysterols receptor LXR-beta (Homo sapiens) (P55055 whole entry, looked up, the tested form may be a part): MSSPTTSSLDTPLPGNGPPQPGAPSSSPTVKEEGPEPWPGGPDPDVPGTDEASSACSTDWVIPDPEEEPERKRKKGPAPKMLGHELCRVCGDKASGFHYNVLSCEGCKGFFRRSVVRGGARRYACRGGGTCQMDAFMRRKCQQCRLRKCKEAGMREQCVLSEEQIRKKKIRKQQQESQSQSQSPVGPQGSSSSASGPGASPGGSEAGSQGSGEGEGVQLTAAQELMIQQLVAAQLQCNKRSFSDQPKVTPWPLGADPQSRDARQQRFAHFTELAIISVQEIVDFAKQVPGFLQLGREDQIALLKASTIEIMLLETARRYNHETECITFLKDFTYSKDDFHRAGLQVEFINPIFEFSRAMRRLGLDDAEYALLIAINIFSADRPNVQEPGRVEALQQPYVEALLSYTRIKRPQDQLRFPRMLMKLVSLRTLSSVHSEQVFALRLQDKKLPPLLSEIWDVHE
Sequence of Nuclear receptor subfamily 4 group A member 2 (Homo sapiens) (P43354 whole entry, looked up, the tested form may be a part): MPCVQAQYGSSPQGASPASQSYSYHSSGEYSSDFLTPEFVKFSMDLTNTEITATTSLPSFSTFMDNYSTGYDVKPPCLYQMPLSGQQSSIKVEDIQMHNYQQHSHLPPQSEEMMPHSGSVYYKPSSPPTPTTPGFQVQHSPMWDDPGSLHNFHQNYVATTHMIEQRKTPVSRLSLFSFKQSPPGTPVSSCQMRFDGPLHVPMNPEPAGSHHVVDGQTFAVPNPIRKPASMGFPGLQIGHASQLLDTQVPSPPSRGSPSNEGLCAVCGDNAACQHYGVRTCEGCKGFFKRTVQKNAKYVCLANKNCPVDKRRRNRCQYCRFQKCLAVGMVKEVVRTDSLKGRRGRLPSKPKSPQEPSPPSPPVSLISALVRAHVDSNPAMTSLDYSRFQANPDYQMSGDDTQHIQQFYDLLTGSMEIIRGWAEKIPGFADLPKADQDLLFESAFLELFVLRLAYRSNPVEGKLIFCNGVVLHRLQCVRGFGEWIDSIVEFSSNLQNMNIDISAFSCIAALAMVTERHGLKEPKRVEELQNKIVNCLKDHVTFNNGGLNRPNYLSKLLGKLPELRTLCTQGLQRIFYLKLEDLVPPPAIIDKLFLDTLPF
Sequence of Nuclear respiratory factor 1 (Homo sapiens) (Q16656 whole entry, looked up): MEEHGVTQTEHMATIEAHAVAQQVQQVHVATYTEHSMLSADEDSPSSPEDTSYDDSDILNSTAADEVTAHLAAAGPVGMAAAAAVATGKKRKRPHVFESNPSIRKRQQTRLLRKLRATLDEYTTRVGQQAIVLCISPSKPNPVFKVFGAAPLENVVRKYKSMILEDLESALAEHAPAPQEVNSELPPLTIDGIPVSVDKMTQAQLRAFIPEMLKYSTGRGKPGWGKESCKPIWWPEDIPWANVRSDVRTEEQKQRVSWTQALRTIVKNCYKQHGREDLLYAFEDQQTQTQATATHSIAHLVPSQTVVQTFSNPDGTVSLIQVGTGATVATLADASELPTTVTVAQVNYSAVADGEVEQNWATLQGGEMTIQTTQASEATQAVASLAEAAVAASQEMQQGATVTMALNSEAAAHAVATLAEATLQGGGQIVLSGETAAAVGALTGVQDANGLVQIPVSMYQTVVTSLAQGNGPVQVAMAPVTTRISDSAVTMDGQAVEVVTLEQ
Sequence of Transcriptional activator Myb (Homo sapiens) (P10242 whole entry, looked up): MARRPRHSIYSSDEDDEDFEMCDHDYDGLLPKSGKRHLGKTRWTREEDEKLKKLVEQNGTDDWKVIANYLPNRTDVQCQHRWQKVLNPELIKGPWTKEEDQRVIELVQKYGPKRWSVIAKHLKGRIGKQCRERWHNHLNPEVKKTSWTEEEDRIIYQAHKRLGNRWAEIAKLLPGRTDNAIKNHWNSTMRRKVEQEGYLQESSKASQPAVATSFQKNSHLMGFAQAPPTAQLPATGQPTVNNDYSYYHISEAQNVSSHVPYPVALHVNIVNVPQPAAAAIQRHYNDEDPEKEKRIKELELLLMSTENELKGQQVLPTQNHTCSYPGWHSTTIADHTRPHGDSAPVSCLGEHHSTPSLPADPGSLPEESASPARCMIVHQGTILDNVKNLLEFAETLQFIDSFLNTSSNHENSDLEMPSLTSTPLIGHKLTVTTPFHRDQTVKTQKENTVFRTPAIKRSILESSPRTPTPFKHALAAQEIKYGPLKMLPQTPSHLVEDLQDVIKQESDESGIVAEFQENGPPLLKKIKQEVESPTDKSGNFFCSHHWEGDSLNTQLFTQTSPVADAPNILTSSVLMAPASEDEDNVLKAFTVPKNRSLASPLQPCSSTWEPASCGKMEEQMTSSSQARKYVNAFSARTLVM
Sequence of Cellular tumor antigen p53 (Homo sapiens) (P04637 whole entry, looked up): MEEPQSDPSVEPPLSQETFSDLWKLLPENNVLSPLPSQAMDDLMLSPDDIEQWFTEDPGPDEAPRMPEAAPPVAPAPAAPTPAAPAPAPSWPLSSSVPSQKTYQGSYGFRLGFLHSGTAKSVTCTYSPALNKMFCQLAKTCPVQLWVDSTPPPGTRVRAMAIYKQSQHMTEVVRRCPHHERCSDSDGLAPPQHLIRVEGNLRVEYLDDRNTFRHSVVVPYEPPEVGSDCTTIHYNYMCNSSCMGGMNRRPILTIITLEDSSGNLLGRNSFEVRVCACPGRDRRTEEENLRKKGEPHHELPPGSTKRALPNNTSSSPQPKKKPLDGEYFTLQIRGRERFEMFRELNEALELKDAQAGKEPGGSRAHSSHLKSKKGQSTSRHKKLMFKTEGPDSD
Sequence of Oxysterols receptor LXR-alpha (Homo sapiens) (Q13133 whole entry, looked up, the tested form may be a part): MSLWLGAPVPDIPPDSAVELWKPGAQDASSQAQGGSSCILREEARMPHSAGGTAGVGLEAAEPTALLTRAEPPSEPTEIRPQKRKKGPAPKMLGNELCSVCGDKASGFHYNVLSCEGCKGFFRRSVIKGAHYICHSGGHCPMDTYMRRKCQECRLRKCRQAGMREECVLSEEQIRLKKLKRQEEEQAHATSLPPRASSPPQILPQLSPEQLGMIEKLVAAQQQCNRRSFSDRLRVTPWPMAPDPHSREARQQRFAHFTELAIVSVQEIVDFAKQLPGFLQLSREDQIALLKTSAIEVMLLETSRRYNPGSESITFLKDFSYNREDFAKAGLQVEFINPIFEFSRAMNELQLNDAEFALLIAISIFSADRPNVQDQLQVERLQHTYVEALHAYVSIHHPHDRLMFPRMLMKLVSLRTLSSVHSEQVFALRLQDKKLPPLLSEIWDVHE
Sequence of Hepatocyte nuclear factor 4-alpha (Homo sapiens) (P41235 whole entry, looked up, the tested form may be a part): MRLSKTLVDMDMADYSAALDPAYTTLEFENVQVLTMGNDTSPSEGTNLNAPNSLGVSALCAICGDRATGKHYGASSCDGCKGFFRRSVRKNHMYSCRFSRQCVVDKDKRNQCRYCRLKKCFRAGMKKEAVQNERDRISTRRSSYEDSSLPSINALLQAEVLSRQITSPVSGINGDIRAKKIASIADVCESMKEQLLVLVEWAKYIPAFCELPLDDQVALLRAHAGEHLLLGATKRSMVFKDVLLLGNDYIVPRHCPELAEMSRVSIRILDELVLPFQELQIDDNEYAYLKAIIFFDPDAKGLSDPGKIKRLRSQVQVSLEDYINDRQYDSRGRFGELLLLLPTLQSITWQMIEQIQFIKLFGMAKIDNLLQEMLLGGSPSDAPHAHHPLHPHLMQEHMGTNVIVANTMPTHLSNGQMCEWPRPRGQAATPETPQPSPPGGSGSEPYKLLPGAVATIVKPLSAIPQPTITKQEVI
Sequence of Myc proto-oncogene protein (Homo sapiens) (P01106 whole entry, looked up): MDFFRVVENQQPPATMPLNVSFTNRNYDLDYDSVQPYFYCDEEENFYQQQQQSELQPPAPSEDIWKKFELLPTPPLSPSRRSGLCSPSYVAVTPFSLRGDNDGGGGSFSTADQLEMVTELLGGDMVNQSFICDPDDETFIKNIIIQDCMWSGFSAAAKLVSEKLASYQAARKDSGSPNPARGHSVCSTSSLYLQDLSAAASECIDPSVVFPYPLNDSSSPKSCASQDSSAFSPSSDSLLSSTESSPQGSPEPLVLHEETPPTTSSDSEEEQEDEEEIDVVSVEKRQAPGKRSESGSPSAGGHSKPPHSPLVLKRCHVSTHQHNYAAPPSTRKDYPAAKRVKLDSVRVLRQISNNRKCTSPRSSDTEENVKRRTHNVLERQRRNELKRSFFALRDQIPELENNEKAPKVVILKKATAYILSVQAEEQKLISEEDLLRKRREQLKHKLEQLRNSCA
Sequence of Bile acid receptor (Homo sapiens) (Q96RI1 whole entry, looked up, the tested form may be a part): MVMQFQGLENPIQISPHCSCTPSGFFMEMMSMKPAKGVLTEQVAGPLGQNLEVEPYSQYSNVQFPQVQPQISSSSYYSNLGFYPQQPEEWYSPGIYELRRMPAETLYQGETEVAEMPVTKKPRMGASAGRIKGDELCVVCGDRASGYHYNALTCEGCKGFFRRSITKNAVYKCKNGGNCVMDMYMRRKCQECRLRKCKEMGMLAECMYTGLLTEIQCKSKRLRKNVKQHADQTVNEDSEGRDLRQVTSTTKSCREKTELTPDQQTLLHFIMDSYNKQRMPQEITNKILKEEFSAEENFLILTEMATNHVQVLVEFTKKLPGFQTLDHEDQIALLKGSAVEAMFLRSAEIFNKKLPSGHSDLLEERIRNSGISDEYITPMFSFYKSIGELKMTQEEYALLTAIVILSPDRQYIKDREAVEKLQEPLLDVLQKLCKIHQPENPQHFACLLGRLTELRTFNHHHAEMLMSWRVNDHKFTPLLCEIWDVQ

CCCc1c(OCCCOc2ccc(OCC(=O)O)cc2)ccc(C(C)=O)c1O
active: [7] 100 µM | [9] 100 µM
not listed: [16] | [17] | [18] | [19]
inactive: all other assays above

CCCC(=O)c1cc(O)c(O)cc1O
not listed: [4] | [6] | [16] | [17] | [18] | [19]
inactive: all other assays above

CCC(O)CO (configuration not stated)
not listed: [4] | [5] | [7] | [17] | [18] | [19]
inactive: all other assays above

CC(C)c1ccc(C(C)C)cc1
active: [13] 162 µM | [15] 158 µM | [17] 29.4 µM | [18] 31.6 µM | [19] 36 µM
not listed: [3] | [4] | [10] | [12] | [16]
inactive: all other assays above

C=CC(=O)OCCn1c(=O)n(CCOC(=O)C=C)c(=O)n(CCOC(=O)C=C)c1=O
active: [13] 0.811 µM | [14] 8.38 µM | [15] 24.3 µM
inactive: [1] | [2] | [16] | [5] | [6] | [8] | [9] | [10] | [11]

CC1(C)CCC(C)(C)c2cc(C(=O)Nc3ccc(C(=O)O)cc3)ccc21
active: [2] 13 µM | [9] 93.6 µM | [14] 100 µM | [15] 55.1 µM
not listed: [3] | [13] | [16] | [17] | [18] | [19]
inactive: all other assays above

O=C(O)C[C@H](O)C[C@H](O)/C=C/c1c(C2CC2)nc2ccccc2c1-c1ccc(F)cc1
active: [12] 2.68 µM | [18] 0.289 µM | [19] 0.198 µM
not listed: [3] | [7]
inactive: all other assays above

CCCCNC(=O)NS(=O)(=O)c1ccc(C)cc1
not listed: [3] | [5] | [8] | [12] | [16] | [17] | [18] | [19]
inactive: all other assays above

CN(C)CCCN
not listed: [3] | [7] | [17] | [18] | [19]
inactive: all other assays above

CC(=O)OCc1ccc2c(c1)OCO2
not listed: [4] | [11] | [12] | [16] | [17] | [18] | [19]
inactive: all other assays above

CC1=CCC2C(C1)C2(C)C (configuration not stated)
active: [12] 49.1 µM | [13] 48.8 µM
not listed: [7] | [17] | [18] | [19]
inactive: all other assays above

CC(C)=CCC[C@H](C)CC=O
not listed: [12] | [16] | [17] | [18] | [19]
inactive: all other assays above

COc1c(Cl)c(Cl)c(Cl)c(Cl)c1Cl
not listed: [3] | [4] | [6] | [7] | [15] | [17] | [18] | [19]
inactive: all other assays above

COc1cc2ncnc(Nc3cccc(Cl)c3)c2cc1OC
active: [12] 40.8 µM | [14] 25 µM | [15] 1.57 µM
not listed: [7] | [10] | [17] | [18] | [19]
inactive: all other assays above

c1ccc2c(c1)c1cccc3ccc4cccc2c4c31
not listed: [4] | [5] | [7]
inactive: all other assays above

NC(=O)c1ccccc1Cl
active: [10] 61.6 µM | [13] 25.8 µM | [14] 55.1 µM | [15] 143 µM
inactive: [1] | [2] | [3] | [6] | [7] | [8] | [9] | [12]

CSc1nnc(C(C)(C)C)c(=O)[nH]1
not listed: [3] | [4] | [5] | [7] | [17] | [18] | [19]
inactive: all other assays above

O=C(O)c1cn(C2CC2)c2cc(N3CCNCC3)c(F)cc2c1=O
inactive: [1] | [2] | [5] | [8] | [11] | [14] | [15] | [18] | [19]

O=C(Nc1ccccc1)c1cc([N+](=O)[O-])ccc1Cl
active: [13] 34.6 µM | [15] 68.6 µM
not listed: [16] | [17] | [18] | [19]
inactive: all other assays above
